Data reported in the supplement of paper PMC9262897, “Low-cost anti-mycobacterial drug discovery using engineered E. coli” (Nature Communications, 2022).
Where a name gives a salt, the structure may show the parent alone. ± gives the standard deviation of the averaged measurements.

test system: E. coli TESEC Mtb DapB; experiment: growth (OD600 after 10 h); higher = more growth (less inhibition); settings: arabinose induction (level): High; compound 0.1 mM; raw OD600 reference: median of DMSO wells […], cell-free background 0.041
Procedure: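 TESEC E. coli strains in which the native enzyme is deleted and replaced by arabinose-inducible Mtb Asd, DapB, CysH or TrpD, each grown in its selective medium. Strains were screened against the Prestwick library at 0.1 mM and 1% DMSO in 384-well format at low and high arabinose induction. Growth is read as OD600 after 10 h in triplicate.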

Q: How did the growth turn out when `CC[C@@H](C(N)=O)N1CCCC1=O` [Levetiracetam] was run?
A: 0.188 ± 0.0023

Q: How did the growth turn out when `CN1CCC2(C)c3cc(O)ccc3N(C)C12` (single isomer, unassigned; (-)) [(-)-Eseroline fumarate salt] was run?
A: 0.197 ± 0.0051

Q: With `C=C1C[C@@H]2[C@H](CC[C@]3(C)C(=O)CC[C@@H]23)[C@@]2(C)C=CC(=O)C=C12` [Exemestane] as the compound, how does the growth read?
A: 0.112 ± 0.0048

Q: For `COc1cc2c(cc1OC)C(C)NCC2` (stereo not given), which growth is on record?
A: 0.212 ± 0.013

Q: `C[C@@]12N[C@@H](Cc3ccccc31)c1ccccc12` [(-)-MK 801 hydrogen maleate] was tested. Which growth did it give?
A: 0.213 ± 0.036

Q: `CC(C)c1c(CN(C)C(C)Cc2ccccc2)n(C)n(-c2ccccc2)c1=O` (stereo not given) [Famprofazone] was tested. Which growth did it give?
A: 0.202 ± 0.0043

Q: How did the growth turn out when `C[N+](C)(C)CCCCCCCCCC[N+](C)(C)C` [Decamethonium bromide] was run?
A: 0.234 ± 0.021

Q: For `COc1ccc(C(CN(C)C)C2(O)CCCCC2)cc1` (stereo not given) [Venlafaxine], which growth is on record?
A: 0.207 ± 0.0032

Q: How did the growth turn out when `O=P1(N(CCCl)CCCl)NCCCO1` (stereo not given) [Cyclophosphamide] was run?
A: 0.205 ± 0.019

Q: With `CN[C@@H]1[C@@H](O)[C@@H](O[C@@H]2[C@@H](O)[C@H](O[C@H]3O[C@H](CN)CC[C@H]3N)[C@@H](N)C[C@H]2N)OC[C@]1(C)O.CN[C@@H]1[C@@H](O)[C@@H](O[C@@H]2[C@@H](O)[C@H](O[C@H]3O[C@H]([C@@H](C)N)CC[C@H]3N)[C@@H](N)C[C@H]2N)OC[C@]1(C)O.CN[C@@H]1[C@@H](O)[C@@H](O[C@@H]2[C@@H](O)[C@H](O[C@H]3O[C@H]([C@@H](C)NC)CC[C@H]3N)[C@@H](N)C[C@H]2N)OC[C@]1(C)O` [Gentamicine sulfate] as the compound, how does the growth read?
A: 0.21 ± 0.067

Q: With `CC(=O)O[C@H]1C[C@H](O[C@H]2[C@@H](O)C[C@H](O[C@H]3[C@@H](O)C[C@H](O[C@H]4CC[C@@]5(C)[C@H](CC[C@@H]6[C@@H]5C[C@@H](O)[C@]5(C)[C@@H](C7=CC(=O)OC7)CC[C@]65O)C4)O[C@@H]3C)O[C@@H]2C)O[C@H](C)[C@H]1O[C@@H]1O[C@H](CO)[C@@H](O)[C@H](O)[C@H]1O` [Lanatoside C] as the compound, how does the growth read?
A: 0.184 ± 0.021

Q: How did the growth turn out when `CCN[C@@H](C)Cc1cccc(C(F)(F)F)c1` [Dexfenfluramine hydrochloride] was run?
A: 0.189 ± 0.0055

Q: For `COc1ccc(CN2CCNCC2)c(OC)c1OC` [Trimetazidine dihydrochloride], which growth is on record?
A: 0.197 ± 0.0097

Q: `C[C@]12CC[C@H]3[C@@H](CCC4=CC(=O)CC[C@@H]43)[C@@H]1CC[C@@H]2O` [Nandrolone] was tested. Which growth did it give?
A: 0.1471 ± 0.0014

Q: How did the growth turn out when `CC(C)N(CCC(C(N)=O)(c1ccccc1)c1ccccn1)C(C)C` (stereo not given) [Disopyramide] was run?
A: 0.175 ± 0.0095

Q: Which growth does the source give for `CCCN1C[C@H](CSC)C[C@@H]2c3cccc4[nH]cc(c34)C[C@H]21` [Pergolide mesylate] here?
A: 0.2 ± 0.027

Q: Which growth does the source give for `c1ccc2c(c1)Nc1ccccc1S2` [Phenothiazine] here?
A: 0.209 ± 0.034

Q: With `c1ccc2c(c1)OCC(C1=NCCN1)O2` (stereo not given) [Idazoxan hydrochloride] as the compound, how does the growth read?
A: 0.183 ± 0.017

Q: How did the growth turn out when `CC(NC(C)(C)C)C(=O)c1cccc(Cl)c1` (stereo not given) [Bupropion hydrochloride] was run?
A: 0.202 ± 0.0039

Q: `C[C@@H]1CN([C@H]2CC[C@](C#N)(c3ccc(F)cc3)CC2)CC[C@]1(C(=O)O)c1ccccc1` [Levocabastine hydrochloride] was tested. Which growth did it give?
A: 0.192 ± 0.0051

same assay, conditions: arabinose induction (level): Low; compound 0.1 mM; raw OD600 reference: median of DMSO wells 0.227, cell-free background 0.041

Q: How did the growth turn out when `CC[C@@H](C(N)=O)N1CCCC1=O` [Levetiracetam] was run?
A: 0.229 ± 0.023

Q: For `CN1CCC2(C)c3cc(O)ccc3N(C)C12` (single isomer, unassigned; (-)) [(-)-Eseroline fumarate salt], which growth is on record?
A: 0.209 ± 0.034

Q: `C=C1C[C@@H]2[C@H](CC[C@]3(C)C(=O)CC[C@@H]23)[C@@]2(C)C=CC(=O)C=C12` [Exemestane] was tested. Which growth did it give?
A: 0.109 ± 0.0022

Q: With `COc1cc2c(cc1OC)C(C)NCC2` (stereo not given) as the compound, how does the growth read?
A: 0.232 ± 0.0067

Q: How did the growth turn out when `C[C@@]12N[C@@H](Cc3ccccc31)c1ccccc12` [(-)-MK 801 hydrogen maleate] was run?
A: 0.221 ± 0.018

Q: For `CC(C)c1c(CN(C)C(C)Cc2ccccc2)n(C)n(-c2ccccc2)c1=O` (stereo not given) [Famprofazone], which growth is on record?
A: 0.236 ± 0.04

Q: `C[N+](C)(C)CCCCCCCCCC[N+](C)(C)C` [Decamethonium bromide] was tested. Which growth did it give?
A: 0.242 ± 0.0099

Q: How did the growth turn out when `COc1ccc(C(CN(C)C)C2(O)CCCCC2)cc1` (stereo not given) [Venlafaxine] was run?
A: 0.22 ± 0.016

Q: Which growth does the source give for `O=P1(N(CCCl)CCCl)NCCCO1` (stereo not given) [Cyclophosphamide] here?
A: 0.216 ± 0.029

Q: `CN[C@@H]1[C@@H](O)[C@@H](O[C@@H]2[C@@H](O)[C@H](O[C@H]3O[C@H](CN)CC[C@H]3N)[C@@H](N)C[C@H]2N)OC[C@]1(C)O.CN[C@@H]1[C@@H](O)[C@@H](O[C@@H]2[C@@H](O)[C@H](O[C@H]3O[C@H]([C@@H](C)N)CC[C@H]3N)[C@@H](N)C[C@H]2N)OC[C@]1(C)O.CN[C@@H]1[C@@H](O)[C@@H](O[C@@H]2[C@@H](O)[C@H](O[C@H]3O[C@H]([C@@H](C)NC)CC[C@H]3N)[C@@H](N)C[C@H]2N)OC[C@]1(C)O` [Gentamicine sulfate] was tested. Which growth did it give?
A: 0.112 ± 0.0046

Q: With `CC(=O)O[C@H]1C[C@H](O[C@H]2[C@@H](O)C[C@H](O[C@H]3[C@@H](O)C[C@H](O[C@H]4CC[C@@]5(C)[C@H](CC[C@@H]6[C@@H]5C[C@@H](O)[C@]5(C)[C@@H](C7=CC(=O)OC7)CC[C@]65O)C4)O[C@@H]3C)O[C@@H]2C)O[C@H](C)[C@H]1O[C@@H]1O[C@H](CO)[C@@H](O)[C@H](O)[C@H]1O` [Lanatoside C] as the compound, how does the growth read?
A: 0.233 ± 0.03

Q: How did the growth turn out when `CCN[C@@H](C)Cc1cccc(C(F)(F)F)c1` [Dexfenfluramine hydrochloride] was run?
A: 0.246 ± 0.0058

Q: Which growth does the source give for `COc1ccc(CN2CCNCC2)c(OC)c1OC` [Trimetazidine dihydrochloride] here?
A: 0.242 ± 0.028

Q: How did the growth turn out when `C[C@]12CC[C@H]3[C@@H](CCC4=CC(=O)CC[C@@H]43)[C@@H]1CC[C@@H]2O` [Nandrolone] was run?
A: 0.159 ± 0.0037

Q: For `CC(C)N(CCC(C(N)=O)(c1ccccc1)c1ccccn1)C(C)C` (stereo not given) [Disopyramide], which growth is on record?
A: 0.195 ± 0.02

Q: Which growth does the source give for `CCCN1C[C@H](CSC)C[C@@H]2c3cccc4[nH]cc(c34)C[C@H]21` [Pergolide mesylate] here?
A: 0.234 ± 0.049

Q: With `c1ccc2c(c1)Nc1ccccc1S2` [Phenothiazine] as the compound, how does the growth read?
A: 0.236 ± 0.03

Q: With `c1ccc2c(c1)OCC(C1=NCCN1)O2` (stereo not given) [Idazoxan hydrochloride] as the compound, how does the growth read?
A: 0.228 ± 0.021

Q: `CC(NC(C)(C)C)C(=O)c1cccc(Cl)c1` (stereo not given) [Bupropion hydrochloride] was tested. Which growth did it give?
A: 0.261 ± 0.086

Q: For `C[C@@H]1CN([C@H]2CC[C@](C#N)(c3ccc(F)cc3)CC2)CC[C@]1(C(=O)O)c1ccccc1` [Levocabastine hydrochloride], which growth is on record?
A: 0.265 ± 0.029
